# PubChem BioAssay (Tox21)
# Results filed as inconclusive are left out. A number with no mark means an inactive call. Active and inactive are the calls of the source. The call rests on the fitted dose curve; in most records, active means well fitted cell-killing curve with a large enough effect in the repeat runs; inconclusive means weak or mixed curves; inactive means no such curve, though single readings can be large or run the other way.
# Test: qHTS assay for identifying genotoxic compounds that show differential cytotoxicity against isogenic chicken DT40 cell lines with known DNA damage response pathways - Rad54/Ku70 mutant cell line (AID 743015); further: nearly all actives have a fitted effect of over 60% in size
# Settings: DT40 Rad54/Ku70 mutant viability, CellTiter-Glo, 40 h; series mostly up to 66.8 µM; activity change, negative = cytotoxicity: at the top concentration
# Excerpt: National Center for Advancing Translational Sciences [NCATS]
# NIH Chemical Genomics Center [NCGC]
# U.S. Environmental Protection Agency [EPA]
# National Institutes of Environmental Health Sciences [NIEHS]
# National Toxicology Program [NTP]
# U.S. Food and Drug Administration [FDA]
# DNA repair pathways play a critical role in cellular homeostasis by repairing DNA damage induced by endogenous processes and xenobiotics. Isogenic chicken DT40 cell lines deficient in different DNA repair pathways can be used to identify genotoxic compounds and aid in characterizing the nature of the DNA damage induced. Two DNA repair-deficient cell lines with disrupted genes, Rad54/Ku70 or Rev3, were used to screen the Tox21 10K compound library. Possible genotoxicity was based on the presence of a significant increase in cytotoxicity in one or more of the DNA repair-deficient cell lines compared to that observed in the parental DNA repair-proficient cell line. CellTiter Glo viability assay (Promega, Madison, WI) was used to measure cell viability in these cells after compound treatment. This assay includes the data from the Rad54/Ku70 mutant cell line.
# Tox21 Assay Protocol Summary:
# 300 DT40 mutant cells in 5 uL/well were dispensed into white, solid-bottom 1536-well plates using a Multidrop Combi (ThermoFisher Scientific, Waltham, MA) dispenser. After the assay plates were incubated at 37 C/5% CO2 for approximately 0.5 hour, 23 nL of compounds dissolved in DMSO, positive controls or DMSO only was transferred into the assay plate by a pintool work station (Kalypsys, San Diego, CA). The assay plates were incubated at 37 C/5% CO2 for 40 hours. After 5 uL per well of CellTiter-Glo reagent was added into each well of the assay plates, the plates were incubated for 30 min at room temperature and the luminescence intensity of the plates was measured using a ViewLux (PerkinElmer, Shelton, CT) plate reader.
# On the % scale 0 is the no-effect control and ±100 the full control effect; potency means the concentration at half of the fitted maximal effect.
SMILES,"activity change, negative = cytotoxicity",Potency
CC1(C)S[C@@H]2[C@H](NC(=O)Cc3ccccc3)C(=O)N2[C@H]1C(=O)O (tested in a mixture with another compound),3.96%,
CC(C)OC(=O)C(C(=O)OC(C)C)=C1SC=CS1,,23.7 µM (active)
O=c1[nH]c(=O)c2cn[nH]c2[nH]1,-2.76%,
O=C(O)Cc1c(Cl)ccc(Cl)c1Cl,8.78%,
CC(C)(C)c1ccc(N)cc1,2.01%,
CCCCCCCCCCCC(C)=O,-3.86%,
O=C(O)COc1ccc2ccccc2c1,6.93%,
Cc1ccc2cccnc2c1,5.21%,
C=CC(=O)CC,7.45% [at 95.1 µM],
O=C(CCBr)N1CCN(C(=O)CCBr)CC1,-0.0028%,
CCCCN(CCCC)CCCCCCN(CCCC)CCCC,4.61%,
C=CCCCCCCCCCCCCCC,-2.47% [at 30.7 µM],
CC(C)=CCC/C(C)=C\C#N,3.95%,
Cc1ccccc1OCC(=O)O,2.96%,
CN(C)CCc1c[nH]c2ccc(C[C@H]3COC(=O)N3)cc12,6.88%,
COC(C)(C)CC(C)=O,,61.1 µM (active)
CCO[Si](CC(C)C)(OCC)OCC,-2.03%,
CN(C)CCC[C@@]1(c2ccc(F)cc2)OCc2cc(C#N)ccc21,2.55%,
Cc1cc(N)no1,3.81% [at 95.1 µM],
CCCCOCCCC,3.11%,

SMILES,"activity change, negative = cytotoxicity",Potency
CC(=O)SCC(CC(=O)c1ccc(C)cc1)C(=O)O (stereo not given),-5.85%,
CC(C)CC(O)Cc1ccccc1 (stereo not given),0.558%,
Nc1ccc(C(=O)NCC(=O)O)cc1,0.7% [at 30.7 µM],
O=C(O)Cc1ccccc1Oc1ccc(Cl)cc1Cl,9.18%,
CC1(C)CC(N)CC(C)(C)N1,16.1%,
O=C(c1ccccc1)c1cccc(O)c1,0.916% [at 95.1 µM],
NC[C@H]1O[C@H](O[C@H]2[C@H](O)[C@@H](O[C@H]3O[C@H](CO)[C@@H](O)[C@H](N)[C@H]3O)[C@H](N)C[C@@H]2N)[C@H](N)[C@@H](O)[C@@H]1O,,inactive
COc1cc(OC)cc(OC)c1,7.4%,
COc1cc2nc(N3CCN(C(=O)C4CCCO4)CC3)nc(N)c2cc1OC (stereo not given),4.61%,
N#Cc1ccccc1C#N,7.07%,
CC(C)(C)C(=O)NCCCC(=O)O,3.16%,
CC12CCCC=C1C(=O)OC2=O (stereo not given),-7.41%,
O=P(O)(O)C(O)(Cc1cccnc1)P(=O)(O)O,1.49%,
CCCCCCCCCCCCCCCC(=O)OC,-2.1% [at 30.7 µM],
Cc1ccc(N)nc1,7.54%,
CC(C)(O)c1ccc(C(C)(C)O)cc1,-0.714%,
C/C=C/C(=O)CCCC,-20.3%,
Cc1nnc(C(=O)NC(C)(C)c2nc(C(=O)NCc3ccc(F)cc3)c(O)c(=O)n2C)o1,6.37%,
CC/C=C\CCCCCCCCCCOC(C)=O,-0.94%,
CC(=O)OC/C=C(/C)CCC=C(C)C,0.667%,
